Assay results taken from paper PMC11062922 (Nature Chemical Biology, 2023).
Where two headings read alike, the source gives them in different places.

Columns and labels:
Design in all cases: species or system human, MV4-11 + K-562 + COLO205 + SK-N-BE2 + OVCAR-8
CSK = conditions: read-out: apparent Kd, n = 1
EPHA1 = conditions: read-out: apparent Kd, n = 1
EPHB3 = conditions: read-out: apparent Kd, n = 1
RIPK2 = conditions: read-out: apparent Kd; compound concentrations: 100 nM and 1000 nM (sheet 'Samples'), CATDS: 1.2186963927709901E-2; n = 1
AXL = conditions: read-out: apparent Kd, n = 1
FYN = conditions: read-out: apparent Kd; compound concentrations:100 nM and 1000 nM (sheet 'Samples'); n = 1
IRAK3 = conditions: read-out: apparent Kd, n = 1
LYN = conditions: read-out: apparent Kd, n = 1
ULK1 = conditions: read-out: apparent Kd; compound concentrations:100 nM and 1000 nM (sheet 'Samples'); n = 1
CDK9 = conditions: read-out: apparent Kd, n = 1
CIT = conditions: read-out: apparent Kd, n = 1
TGFBR2 = conditions: read-out: apparent Kd, n = 1
PDGFRB = conditions: read-out: apparent Kd, n = 1
CDC42BPG = conditions: read-out: apparent Kd, n = 1
PRKG1 = conditions: read-out: apparent Kd, n = 1
ROCK1 = conditions: read-out: apparent Kd, compound concentrations: 100 nM and 1000 nM (sheet 'Samples'), n = 1
CDC42BPA = conditions: read-out: apparent Kd, n = 1
PIK3CG = conditions: read-out: apparent Kd, n = 1
ULK3 = conditions: read-out: apparent Kd, compound concentrations: 100 nM and 1000 nM (sheet 'Samples'), n = 1
MTOR = conditions: read-out: apparent Kd; compound concentrations:100 nM and 1000 nM (sheet 'Samples'); n = 1
[1] = compound concentrations:100 nM and 1000 nM (sheet 'Samples')

Cl.Nc1c(C(=O)c2cccc(C#CCN3CCCCC3)c2)cnn1-c1ccc(F)cc1 [RO1154461-001]
potency estimated from few doses (CSK; compound concentrations: 100 nM and 1000 nM (sheet 'Samples'), CATDS: 1.25977312115917E-2): 877 nM
potency estimated from few doses (EPHA1; compound concentrations: 100 nM and 1000 nM (sheet 'Samples'), CATDS: 1.62394808146854E-2): 463 nM
potency estimated from few doses (EPHB3; compound concentrations: 100 nM and 1000 nM (sheet 'Samples'), CATDS: 1.0883176780773701E-2): 1390 nM
potency estimated from few doses (RIPK2): 966 nM

CNC(=O)c1ccccc1Nc1nc(Nc2ccc(N3CCOCC3)cc2)ncc1Cl.Cl [GSK1576028A]
potency estimated from few doses (AXL; [1]): 732 nM
potency estimated from few doses (FYN): 369 nM
potency estimated from few doses (IRAK3; [1]): 3.81 nM
potency estimated from few doses (LYN; [1]): 1010 nM
potency estimated from few doses (ULK1): 1420 nM

CN(C)CC(O)COc1ccc(Nc2nccc(-c3cnn4nc(N5CCOCC5)ccc34)n2)cc1 (stereo not drawn) [GW767488X]
potency estimated from few doses (CDK9; [1]): 534 nM
potency estimated from few doses (CIT; [1]): 998 nM
potency estimated from few doses (IRAK3; [1]): 64.8 nM
potency estimated from few doses (TGFBR2; [1]): 215 nM
potency estimated from few doses (ULK1): 793 nM

Cc1n[nH]c2cc(Nc3ccnc(Nc4cccc(CN5CCOCC5)c4)n3)ccc12 [GW682569X]
potency estimated from few doses (IRAK3; compound concentrations: 100 nM and 1000 nM (sheet 'Samples'), CATDS: 0.17881857649065999): 348 nM
potency estimated from few doses (TGFBR2; compound concentrations: 100 nM and 1000 nM (sheet 'Samples'), CATDS: 0.113560287008428): 891 nM

CC(=O)N[C@@H](Cc1ccc(OP(=O)(O)O)cc1)C(=O)N[C@H]1CCC(=O)N2CCC[C@@H](C(=O)NCc3ccc(Cl)cc3)N2C1=O [RO0325308-000]
potency estimated from few doses (CSK; [1]): 1550 nM
potency estimated from few doses (IRAK3; [1]): 1530 nM
potency estimated from few doses (ULK1): 1610 nM

COC(=O)c1cccc(NC(=O)NC2CCN(c3ccnc(Nc4cc(OC)c(OC)c(OC)c4)n3)C2)c1 (stereo not drawn) [GSK1379767A]
potency estimated from few doses (IRAK3; compound concentrations: 100 nM and 1000 nM (sheet 'Samples'), CATDS: 0.12620401960154601): 1050 nM

CCN(CC)Cc1ccc(Nc2nccc(-c3cnn4ncccc34)n2)cc1 [GW780056X]
potency estimated from few doses (CDK9; compound concentrations: 100 nM and 1000 nM (sheet 'Samples'), CATDS: 0.168116243338059): 19.4 nM
potency estimated from few doses (PDGFRB; compound concentrations: 100 nM and 1000 nM (sheet 'Samples'), CATDS: 2.40786043408843E-2): 746 nM

Cl.Cl.NC(CNC(=O)c1cc(Br)c(-c2ccnc3[nH]ccc23)s1)c1ccccc1.NC(CNC(=O)c1cc(Br)c(-c2ccnc3[nH]ccc23)s1)c1ccccc1 (stereo not drawn) [GSK1322949A]
potency estimated from few doses (CDC42BPG; compound concentrations: 100 nM and 1000 nM (sheet 'Samples'), CATDS: 3.2590652290340097E-2): 1010 nM
potency estimated from few doses (PRKG1; compound concentrations: 100 nM and 1000 nM (sheet 'Samples'), CATDS: 7.4482262143184694E-2): 247 nM
potency estimated from few doses (ROCK1; CATDS: 9.3197598269089799E-2): 181 nM

CS(=O)(=O)CCn1c(=O)c(Oc2ccc(F)cc2F)cc2cnc(NC3CCOCC3)nc21 [RO5027956-000]
potency estimated from few doses (CSK; [1]): 1540 nM
potency estimated from few doses (EPHA1; [1]): 724 nM
potency estimated from few doses (EPHB3; [1]): 2330 nM

O=C(O)C(F)(F)F.O=C(O)C(F)(F)F.O=c1[nH]ccc2nc(N[C@@H]3CCCNC3)nc(Nc3ccc(S(=O)(=O)N4CCOCC4)cc3)c12.O=c1[nH]ccc2nc(N[C@@H]3CCCNC3)nc(Nc3ccc(S(=O)(=O)N4CCOCC4)cc3)c12 [GSK2177277A]
potency estimated from few doses (AXL; compound concentrations: 100 nM and 1000 nM (sheet 'Samples'), CATDS: 1.0312125146775999E-2): 251 nM
potency estimated from few doses (CDC42BPA; compound concentrations: 100 nM and 1000 nM (sheet 'Samples'), CATDS: 6.6693958930569E-3): 1260 nM
potency estimated from few doses (CDC42BPG; compound concentrations: 100 nM and 1000 nM (sheet 'Samples'), CATDS: 1.3688403769646499E-2): 119 nM
potency estimated from few doses (LYN; compound concentrations: 100 nM and 1000 nM (sheet 'Samples'), CATDS: 7.0851480794777598E-3): 942 nM
potency estimated from few doses (PDGFRB; compound concentrations: 100 nM and 1000 nM (sheet 'Samples'), CATDS: 3.6594692875912202E-2): 18.3 nM
potency estimated from few doses (PIK3CG; compound concentrations: 100 nM and 1000 nM (sheet 'Samples'), CATDS: 7.6571772064284397E-3): 679 nM
potency estimated from few doses (ROCK1; CATDS: 7.59809178232565E-3): 700 nM
potency estimated from few doses (ULK3; CATDS: 1.28018633148979E-2): 140 nM

CCn1c(-c2nonc2N)nc2c(C#CC(C)(C)O)nc(O[C@@H](CN)c3ccccc3)cc21.O=C(O)C(F)(F)F [GSK1007102B]
potency estimated from few doses (CDC42BPA; [1]): 952 nM
potency estimated from few doses (CDC42BPG; [1]): 191 nM
potency estimated from few doses (CIT; [1]): 21.1 nM
potency estimated from few doses (PRKG1; [1]): 9.31 nM

NCC(NC(=O)c1cc(-c2cn[nH]c2)c(-c2ccnc3[nH]ccc23)s1)c1ccccc1.NCC(NC(=O)c1cc(-c2cn[nH]c2)c(-c2ccnc3[nH]ccc23)s1)c1ccccc1.O=C(O)C(F)(F)F.O=C(O)C(F)(F)F (stereo not drawn) [GSK1325775A]
potency estimated from few doses (CDC42BPA; compound concentrations: 100 nM and 1000 nM (sheet 'Samples'), CATDS: 0.12802177694120001): 75.6 nM
potency estimated from few doses (CDC42BPG; compound concentrations: 100 nM and 1000 nM (sheet 'Samples'), CATDS: 3.6567109546732701E-2): 1070 nM
potency estimated from few doses (CIT; compound concentrations: 100 nM and 1000 nM (sheet 'Samples'), CATDS: 4.2305109651231403E-2): 719 nM
potency estimated from few doses (PRKG1; compound concentrations: 100 nM and 1000 nM (sheet 'Samples'), CATDS: 5.9396104813121603E-2): 330 nM
potency estimated from few doses (ROCK1; CATDS: 0.15957099257621499): 52.4 nM

O=C1N=C(NCc2cccs2)O/C1=C\c1ccc2ncccc2c1 [RO4624208-000]
potency estimated from few doses (PIK3CG; compound concentrations: 100 nM and 1000 nM (sheet 'Samples'), CATDS: 5.5474832594148302E-2): 936 nM

CN(C)CCNC(=O)Nc1ccc(N(C)c2ccnc(Nc3ccc(CS(C)(=O)=O)cc3)n2)cc1.Cl [GW830900A]
potency estimated from few doses (PDGFRB; [1]): 1330 nM
potency estimated from few doses (TGFBR2; [1]): 1550 nM

Cc1cccc(Nc2nc(N[C@H]3CCNC3)ncc2C(N)=O)c1.Cl [GSK2197149A]
potency estimated from few doses (IRAK3; [1]): 1280 nM
potency estimated from few doses (MTOR): 532 nM
potency estimated from few doses (PIK3CG; [1]): 819 nM
potency estimated from few doses (TGFBR2; [1]): 1870 nM

CN(c1ccc(NC(=O)NCCN2CCOCC2)cc1)c1ccnc(Nc2ccc(CS(C)(=O)=O)cc2)n1.Cl [GW830365A]
potency estimated from few doses (TGFBR2; compound concentrations: 100 nM and 1000 nM (sheet 'Samples'), CATDS: 5.51715170179801E-2): 958 nM

c1ccc(-c2n[nH]cc2Nc2ccnc3ccccc23)nc1 [GW694077X]
potency estimated from few doses (IRAK3; compound concentrations: 100 nM and 1000 nM (sheet 'Samples'), CATDS: 9.0170551839232005E-2): 57.6 nM
potency estimated from few doses (ROCK1; CATDS: 2.4219369604879502E-2): 1650 nM
potency estimated from few doses (TGFBR2; compound concentrations: 100 nM and 1000 nM (sheet 'Samples'), CATDS: 2.8342721884761699E-2): 940 nM

CNc1cc(-c2ccc3c(N)n[nH]c3c2)nc(N)n1 [GSK2224810A]
potency estimated from few doses (MTOR): 475 nM

O=C(O)C(F)(F)F.O=c1[nH]ccc2nc(N[C@@H]3CCNC3)nc(Nc3cc(Cl)cc(Cl)c3)c12 [GSK2188764A]
potency estimated from few doses (CDC42BPG; [1]): 556 nM

COc1cc[nH]c1/C=C1\C(=O)Nc2ccc(F)c(C#CC3(O)CCNCC3)c21.Cl [RO0282986-001]
potency estimated from few doses (AXL; compound concentrations: 100 nM and 1000 nM (sheet 'Samples'), CATDS: 1.01827981772752E-2): 1230 nM
potency estimated from few doses (CDK9; compound concentrations: 100 nM and 1000 nM (sheet 'Samples'), CATDS: 1.1942255869273499E-2): 724 nM
potency estimated from few doses (PDGFRB; compound concentrations: 100 nM and 1000 nM (sheet 'Samples'), CATDS: 1.1337273569473399E-2): 850 nM

COc1cc(Nc2nccc(N3CCC(NC(=O)c4cccc(NC(C)=O)c4)C3)n2)cc(OC)c1OC (stereo not drawn) [GSK1379754A]
potency estimated from few doses (IRAK3; compound concentrations: 100 nM and 1000 nM (sheet 'Samples'), CATDS: 0.18683076270721999): 372 nM
potency estimated from few doses (ULK3; CATDS: 9.2169068852455793E-2): 1390 nM
